According to ChEMBL document CHEMBL1157539, “Thousands of chemical starting points for antimalarial lead identification” (Nature, 2010):

Test system: Plasmodium falciparum
Assay: GSK_TCMDC: Inhibition of Plasmodium falciparum 3D7 in whole red blood cells, using parasite LDH activity as an index of growth. Test compounds present at 2uM
Format: functional

Structure (SMILES)	Inhibition [%]
O=C(Nc1ccc(-c2ccccc2)cc1)Nc1cccc(Cn2ncc(N3CCNCC3)c(Cl)c2=O)c1.O=C(O)C(F)(F)F	100
COc1c(C2CCN(CCCCNC(=O)c3ccc(-c4ccc(C(=O)C(F)(F)F)cc4)cc3)CC2)ccc2c1CCCC2	81
CCN(CC)S(=O)(=O)c1ccc(Cl)c(C(=O)Nc2ccc3nc(C)sc3c2)c1	96
O=C(/C=C/c1ccc(Cl)c(Cl)c1)NCCCCCN1CCCC(CNS(=O)(=O)c2cccc(C(F)(F)F)c2)C1 (stereo not drawn)	92
COc1ccccc1-c1cccc(-c2cccc(NC(=O)c3ccc([N+](=O)[O-])o3)c2)n1	97
CN(C)CCNCc1cccc(-c2ccc3c(Nc4ccc(Oc5ccccn5)cc4)ccnc3c2)c1	99
O=C(Nc1ccc2c(c1)CCN2C1CCN(Cc2cccc(F)c2F)C1)c1ccco1 (stereo not drawn)	87
Cc1cc2nc(-c3ccc(/C=C/C(=O)NC4CCCCC4)cc3)[nH]c2cc1C	93
C#CCOc1ccc(N2C(N)=NC(N)=NC2(C)C)cc1.Cl	94
CC(C)(C)c1ccc(CN2CCC(CNC(=O)c3cc(-c4cccc(C(F)(F)F)c4)cs3)C2)cc1.O=C(O)C(F)(F)F (stereo not drawn)	100
O=C(O)C(F)(F)F.c1cc(CN2CCCCC2)cc(-c2cccc(-c3nc4ccccc4[nH]3)c2)c1	100
CCC[C@@H]1CCN[C@H]([C@H](O)c2ccnc3ccc(OC)cc23)C1.Cl	99
O=C(/C=C/c1ccc(Cl)c(Cl)c1)N1CCC(NCc2c[nH]c3ccccc23)CC1	94
